Here are results for eleven compounds from PubChem BioAssay (NCI).

About 83,000 compounds went through this panel and 20% of them were active in at least one assay; those are over-represented in the sample as a whole.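 A percent growth of 40 corresponds to 60% growth inhibition; 0 means no net growth; -100 means all cells died. Active threshold: below 10.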 A number with no mark means an inactive call. Calls of active or inactive are those of the source.

Among the test systems are HCT-15 colon; HT29 colon; SNB-19 CNS; U251 CNS; PC-3 prostate; SK-MEL-5 melanoma; UACC-62 melanoma; LOX IMVI melanoma; SK-MEL-28 melanoma; SK-MEL-2 melanoma; EKVX NSCLC; SN12C renal; UO-31 renal; TK-10 renal; ACHN renal; CAKI-1 renal; A498 renal; CCRF-CEM leukemia; MOLT-4 leukemia; SNB-75 CNS.
Holding throughout (test): NCI-60 one-dose screen, 48 h (100 = growth as untreated, 0 = no growth, -100 = all killed)
Common to all, as to conditions: 10 µM unless noted

On to `CC(C)(C)OC(=O)CN1CCc2c(sc3ncnc(N4CCN(c5ccc(F)cc5)CC4)c23)C1`, for which the growth in the test with HCT-15 colon is 96.6%; with HT29 colon it was 98.7%; with SNB-19 CNS, 88%; with U251 CNS, 85.5%; in the test with PC-3 prostate it was 69.2%; in the test with SK-MEL-5 melanoma it was 92%. The growth was 68.4% with UACC-62 melanoma; 96.7% in the test with LOX IMVI melanoma; 92.5% in the test with SK-MEL-28 melanoma; 92.1% with SK-MEL-2 melanoma; 95.5% with EKVX NSCLC; 91.6% in the test with SN12C renal. For the same compound, the growth in the test with UO-31 renal is 51.7%; in the test with TK-10 renal it was 100%; with ACHN renal, 85.7%; in the test on CAKI-1 renal, 80.6%; in the test on A498 renal, 68.7%; in the test with CCRF-CEM leukemia, 59.2%. Moreover, in the test on MOLT-4 leukemia, the growth is 53.4%.

In the case of `CCOC(=O)C1=C(c2ccccc2)N=C2N(c3ccccc3)N=C(C(C)=O)N2C1c1ccc(F)cc1` (centres undefined), the growth was 90.8% in the test with HCT-15 colon; 109% with HT29 colon; 89.4% in the test on SNB-75 CNS; 103% in the test on U251 CNS; 89.4% with PC-3 prostate; 97.6% with SK-MEL-5 melanoma. The growth in the test on UACC-62 melanoma is 89.5%; in the test with LOX IMVI melanoma it was 102%; in the test on SK-MEL-28 melanoma, 105%; in the test with SK-MEL-2 melanoma, 112%; in the test with EKVX NSCLC it was 97%; in the test on UO-31 renal, 84.3%. Besides, the growth with TK-10 renal was 104%; with ACHN renal it was 96.7%; in the test with CAKI-1 renal, 91.8%; in the test on A498 renal it was 70.4%; in the test on CCRF-CEM leukemia it was 95.9%; with MOLT-4 leukemia it was 101%.

In the case of `COc1ccc2cc(C(=O)N3CCC([C@@H](C)C(=O)NCc4ccc5c(c4)OCO5)CC3)[nH]c2c1`, the growth is 83% [50 µM] in the test with HCT-15 colon; 89.6% [50 µM] in the test on HT29 colon; 25.8% [50 µM] with SNB-19 CNS; 23.6% [50 µM] with U251 CNS; 56.5% [50 µM] in the test on PC-3 prostate; 63.6% [50 µM] in the test with SK-MEL-5 melanoma. Further, the growth in the test on UACC-62 melanoma was 43.7% [50 µM]; in the test on LOX IMVI melanoma, 54.7% [50 µM]; with SK-MEL-28 melanoma, 77.8% [50 µM]; with SK-MEL-2 melanoma it was 63.6% [50 µM]; in the test on EKVX NSCLC, 73.4% [50 µM]; in the test on SN12C renal it was 53.2% [50 µM]. Further, the growth was 41.5% [50 µM] in the test with UO-31 renal; 27.1% [50 µM] with TK-10 renal; 29.4% [50 µM] in the test on ACHN renal; 60.3% [50 µM] with CAKI-1 renal; 80.4% [50 µM] with A498 renal; 85.8% [50 µM] with CCRF-CEM leukemia. The growth in the test on MOLT-4 leukemia was 78.2% [50 µM].

With `N#C/C(=C\c1ccc(-c2cccc(Cl)c2)o1)C(=O)Nc1ncc(Cc2ccc(Cl)cc2)s1`, the growth in the test on HCT-15 colon is 57.6%; in the test with HT29 colon it was 70.5%; in the test on U251 CNS it was 16.9%; in the test on PC-3 prostate, 39.5%; in the test on SK-MEL-5 melanoma, 89.9%; in the test with UACC-62 melanoma it was 43%. The growth in the test with LOX IMVI melanoma is 52.5%; in the test with SK-MEL-28 melanoma, 66.8%; in the test with SK-MEL-2 melanoma, 97.2%; in the test on EKVX NSCLC, 69.4%; in the test on SN12C renal, 35.9%; in the test with UO-31 renal it was 23.7%. For the same compound, the growth was 69.9% with TK-10 renal; 31.4% in the test on ACHN renal; 51.6% in the test with CAKI-1 renal; 43.6% in the test on CCRF-CEM leukemia; 87.1% in the test with MOLT-4 leukemia.

Consider `N#Cc1ccccc1-c1ccc(CN2C(=O)S/C(=C\c3ccc(Br)cc3)C2=O)cc1`, for which the growth with HCT-15 colon is 98.7%; in the test with HT29 colon, 104%; with SNB-19 CNS it was 93.5%; with U251 CNS, 96.4%; in the test on PC-3 prostate it was 99.9%; in the test with SK-MEL-5 melanoma it was 98.7%. The growth was 88.7% with UACC-62 melanoma; 101% in the test on LOX IMVI melanoma; 108% with SK-MEL-28 melanoma; 102% with SK-MEL-2 melanoma; 87.8% in the test with EKVX NSCLC; 91.6% in the test with SN12C renal. The growth with UO-31 renal was 91%; in the test with TK-10 renal it was 110%; with ACHN renal, 104%; in the test with CAKI-1 renal, 85.4%; in the test on A498 renal, 107%; with CCRF-CEM leukemia, 100%. Also, the growth in the test with MOLT-4 leukemia was 106%.

In the case of `O=c1cc(-c2ccccc2)nc(SCc2nc3cc(Cl)c(Cl)cc3[nH]2)[nH]1`, the growth was 98% in the test on HCT-15 colon; 96.4% in the test with HT29 colon; 99.9% in the test on U251 CNS; 103% with PC-3 prostate; 105% with SK-MEL-5 melanoma; 105% in the test on UACC-62 melanoma. In addition, the growth in the test on LOX IMVI melanoma is 98%; in the test on SK-MEL-28 melanoma, 111%; with SK-MEL-2 melanoma, 91.3%; with EKVX NSCLC, 102%; in the test with SN12C renal, 105%; with UO-31 renal it was 81.7%. Further, the growth is 104% with TK-10 renal; 97.3% in the test on ACHN renal; 93.3% in the test on CAKI-1 renal; 93.7% with A498 renal; 124% in the test with CCRF-CEM leukemia; 95.5% with MOLT-4 leukemia.

Turning to `Nc1cc(-c2ccc(Cl)cc2)nn1-c1nnc(/C=C/c2ccco2)c(=O)[nH]1`, the growth was 38.1% with HCT-15 colon; 44.2% in the test with HT29 colon; 67.3% with SNB-75 CNS; 50.6% with U251 CNS; 52.6% with PC-3 prostate; 46% in the test with SK-MEL-5 melanoma. Also, the growth in the test with UACC-62 melanoma was 52.5%; in the test on LOX IMVI melanoma it was 49.9%; with SK-MEL-28 melanoma it was 66.4%; in the test on SK-MEL-2 melanoma, 87.9%; with EKVX NSCLC, 41.7%; in the test with UO-31 renal, 3.92% (active). The growth in the test on TK-10 renal was 51.2%; in the test on ACHN renal, 29.4%; with CAKI-1 renal it was 1.03% (active); in the test on A498 renal it was 33.8%; in the test with CCRF-CEM leukemia, 33.9%; in the test with MOLT-4 leukemia it was 44.4%.

Take `Cn1cc(-c2csc(-c3cn(C)c4ccccc34)n2)c2cnccc21`: the growth was -35.9% (active) in the test on HCT-15 colon; 4.26% (active) in the test on HT29 colon; 52.2% with SNB-19 CNS; -48.7% (active) in the test on U251 CNS; 54.8% with PC-3 prostate; -76.2% (active) in the test with SK-MEL-5 melanoma. For the same compound, the growth with UACC-62 melanoma was 61.4%; in the test on LOX IMVI melanoma, -87.5% (active); with SK-MEL-28 melanoma, -92.9% (active); in the test with SK-MEL-2 melanoma it was 107%; in the test on EKVX NSCLC, 16.8%; in the test with SN12C renal, 67.8%. Besides, the growth with UO-31 renal was -48.1% (active); in the test with TK-10 renal it was 66.7%; in the test on ACHN renal, -61.4% (active); with CAKI-1 renal, -6.15% (active); with A498 renal it was 85.2%; in the test on CCRF-CEM leukemia, 0.781% (active). For the same compound, the growth in the test with MOLT-4 leukemia was 5.42% (active).

On to `COc1ccc(-c2cn(Cc3cc4ccccc4s3)nn2)cc1OCCN1CCCCC1`, for which the growth in the test on HCT-15 colon is 59.4%; in the test on HT29 colon, 20.1%; with SNB-19 CNS it was 86.3%; in the test on U251 CNS, 74.5%; in the test with PC-3 prostate, 68.4%; with SK-MEL-5 melanoma, 42.8%. The growth is 83.8% in the test with UACC-62 melanoma; 48.9% with LOX IMVI melanoma; 75.8% with SK-MEL-28 melanoma; 90.8% in the test on SK-MEL-2 melanoma; 84.3% with EKVX NSCLC; 81.6% with SN12C renal. Also, the growth with UO-31 renal is 37.2%; with TK-10 renal, 90.1%; in the test with ACHN renal it was 89.4%; in the test with CAKI-1 renal, 78.9%; in the test with A498 renal, -1.93% (active); with CCRF-CEM leukemia, 62.2%. Moreover, the growth with MOLT-4 leukemia is 53%.

For the compound `COc1nc(/C=C\Nc2ccc3c(c2)OCCOCCOCCOCCO3)nc(OC)n1`, the growth in the test on HCT-15 colon was 91.5%; in the test with HT29 colon it was 99.5%; with SNB-19 CNS, 103%; in the test on U251 CNS, 103%; with PC-3 prostate, 99.4%; with SK-MEL-5 melanoma it was 97.5%. For the same compound, the growth in the test with UACC-62 melanoma was 93.3%; in the test with LOX IMVI melanoma, 92.1%; in the test on SK-MEL-28 melanoma, 104%; with SK-MEL-2 melanoma, 108%; in the test on EKVX NSCLC, 91.8%; with SN12C renal, 93.2%. Further, the growth in the test with UO-31 renal is 79.5%; in the test with TK-10 renal it was 81.9%; with ACHN renal, 99.8%; with CAKI-1 renal it was 93.1%; in the test on A498 renal, 75.7%; in the test on CCRF-CEM leukemia it was 118%. The growth in the test with MOLT-4 leukemia was 107%.

Regarding `CN1CC(c2ccc(Br)cc2)C(C(=O)c2ccc(Br)cc2)C12C(=O)Nc1ccccc12` (centres undefined), the growth in the test on HCT-15 colon was 59.5%; in the test on HT29 colon, 36%; in the test with SNB-19 CNS it was 85.1%; in the test with U251 CNS, 82.3%; in the test on PC-3 prostate, 43.5%; with SK-MEL-5 melanoma, 94.2%. The growth with UACC-62 melanoma was 63.9%; with LOX IMVI melanoma it was 79.8%; in the test with SK-MEL-28 melanoma, 95.6%; in the test on SK-MEL-2 melanoma, 82.9%; in the test with EKVX NSCLC, 70.1%; in the test on SN12C renal, 70%. In addition, the growth was 48.3% in the test on UO-31 renal; 92.1% with TK-10 renal; 79.6% in the test on ACHN renal; 46.9% in the test with CAKI-1 renal; 88.9% in the test with A498 renal; 80.2% in the test on CCRF-CEM leukemia. The growth with MOLT-4 leukemia was 64.3%.
